Measurements reported in the supplement of paper PMC6555819.

Assays:
Assay in all cases: PBM binding z-score (relative to random genomic background probes); higher = stronger binding; sequences stand for … in GC…GCGATTGACAGCGTAGAATGAAGG
[1] = system: LXRa:RXRa (NR concentration 270 nM, RXRa partner concentration 90 nM)
In short: (§1)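 Scanned fluorescence from custom Agilent 4×180K protein-binding microarrays was regression-normalized. Binding z-scores use random background probes as reference. Ligand-free nuclear receptor dimers were incubated on the arrays for 1 h and detected with antibodies against each partner (one per run).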

[2] = system: LXRa homodimer (NR concentration 270 nM)
In short: as §1

[3] = system: LXRb homodimer (NR concentration 270 nM)
In short: as §1

[4] = system: PPARa:RXRa (NR concentration 270 nM, RXRa partner concentration 90 nM)
In short: as §1

[5] = system: PPARg:RXRa (NR concentration 180 nM, RXRa partner concentration 90 nM)
In short: as §1

[6] = system: PPARg:RXRa 270nM:90nM, anti-RXR (NR concentration 270 nM, RXRa partner concentration 90 nM)
In short: as §1

[7] = system: PPARg:RXRa 30nM:10nM, anti-RXR (NR concentration 30 nM, RXRa partner concentration 10 nM)
In short: as §1

[8] = system: PPARg:RXRa 90nM:30nM, anti-RXR (NR concentration 90 nM, RXRa partner concentration 30 nM)
In short: as §1

[9] = system: PPARg:RXRa DBDmut IVT, anti-RXR (DBD mutation: RXRa K156A/R161A, NR concentration 270 nM, RXRa partner concentration 90 nM)
In short: as §1

[10] = system: FXR:RXRa (NR concentration 270 nM, RXRa partner concentration 90 nM)
In short: as §1

Sequence	PBM binding z-score [1]	PBM binding z-score [2]	PBM binding z-score [3]	PBM binding z-score [4]	PBM binding z-score [5]	PBM binding z-score [6]	PBM binding z-score [7]	PBM binding z-score [8]	PBM binding z-score [9]	PBM binding z-score [10]
CATACAGGGTCGGCTAGGCCAGAGTAGGGACGGC	0.0375	-0.58	-0.356	0.514	0.288	-0.0886	-0.643	-0.513	-0.787	–
CAAACTAGGTCACCGAAAGGTCAAAGTCCGCATG	–	7.45	2.39	–	–	8.22	6.51	8.62	8.72	7.31
ATCGAAAGGTCGACGAGGTGAGTAAACACCGTTT	3.58	0.0172	0.228	4.51	2.6	3.59	1.02	2.3	0.114	–
CCGAGTAGGTTACGAGGGGTCATTCAGTGCGAAT	–	6.16	–	5.09	4.13	4.4	1.73	3.54	4.41	4.94
ATATGTAGGTTAACTGGGGTCATTCAGACTAGGC	–	5.57	1.43	–	7.58	6.61	4.49	6.42	7.59	5.59
CGTCCAAAGTCAAAGGTCAGTGAAGAGATGACGG	–	1.31	0.637	–	5.73	5.88	3.89	5.37	0.242	3.96
CGTCAAAGATCAAGGTAACGTAACAGAAAGCAGC	-0.053	-0.313	-0.677	0.962	0.887	1.09	0.0515	0.332	0.519	–
TCTAGTGGGTCAAAGGTCACACACTCGAAATGCG	–	3.93	1.59	–	–	11.1	12.2	12.6	7.68	7.63
CCTACTGGGCCATTCAGAGGTCAATGATCATATG	–	4.81	0.521	–	2.59	3.02	0.908	2.2	4.08	2.47
AGAATGAGGTCAAGATCAGGGAAACAGAATACAT	5.9	0.974	1.7	6.42	7.59	6.96	4.75	6.74	5.82	–
TAGCCTAGGTCATGCGGCCCAGTATAGTGTCGGC	3.19	0.125	-0.105	3.52	2.04	2.49	0.144	1.04	1.17	–
